Data on 6 molecules can be found in PubChem BioAssay (NCATS).

Several values for one entry are separate records, joined by “and”; a condition that tells them apart may be missing. Identical values can stand only once. Records with an inconclusive call do not appear. Activity calls are given as the source filed them. Unless noted, the call rests on the fitted dose curve; in most records, active means well fitted curve in either direction with a large enough effect (not every such curve was filed as active); inconclusive means small, poorly fitted or top-dose-only effect, or another doubt; inactive means flat fitted curve, though single readings scatter.

Assay [1] is described as follows: AP1 Signaling Pathway (AID 357).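 Further: ME-180 reporter cells stimulated with EGF at its EC50 level; on the % scale 0 is the no-effect control and ±100 the full control effect.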 The gist of the method:
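First, ME-180 AP-1-bla cells were cultured overnight at 37 °C in low-serum Opti-MEM. Next, titrated compounds with EC50 EGF were incubated 5 hours. Finally, CCF4 was added for 2.5 hours and the 460/530 nm ratio recorded.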

Assay [2] deals with Cytochrome P450 1A2 (Homo sapiens) (UniProt P05177). Description: p450-cyp1a2 (AID 410; calls by dose curve; further: potency means the concentration at half of the fitted maximal effect;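 on activity change, negative = inhibition: -100% = full effect of reference inhibitor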). The gist of the method: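 Luminescent readout of luciferin formed from Luciferin-ME by human CYP1A2; data normalized against complete inhibition by 57 uM furafylline. Enzyme 20nM, substrate 100uM at Km, 100mM KPO4 buffer, 60 min reaction at room temperature.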
Assay [3] is described as follows: Stat Signaling Pathway (AID 446).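 Further: ME-180 cervical cancer cells given 40 pM IL-6 alongside compound; SIE-controlled beta-lactamase reporter measured as 460/530 nm FRET emission ratio; on the % scale 0 is the no-effect control and ±100 the full control effect.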 Summed up:
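ME-180 cells carrying a SIE-driven beta-lactamase reporter are stimulated with 40 pM IL-6 for 5 h at 37C in the presence of compound. The 460/530 nm FRET substrate ratio is read after 2.5 h at RT. Data are normalised to 300 pM IL-6 and to 125 nM JAK inhibitor controls.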

In assay [4] the target is Glucocorticoid receptor (Homo sapiens) (UniProt P04150). Description: GR-GFP Redistribution (AID 450;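 active means compounds whose dose series gives a full or clear partial fitted curve of increased nuclear translocation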; further: potency means the concentration at half of the fitted maximal effect). The following applies: U2OS GR-GFP nuclear translocation, laser cytometry, 2 h.
The target is the same in assay [5]. Nature of the assay: GR-EFC Redistribution (AID 451; calls by dose curve; further: potency means the concentration at half of the fitted maximal effect). The following applies: CHO-K1 GR-EFC translocation, beta-gal luminescence, 2 h. Summed up:
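CHO-K1 cells stably expressing nuclear-localized β-gal enzyme acceptor and GR fused C-terminally to the enzyme donor fragment; ligand-driven nuclear translocation restores β-gal by complementation. Compounds titrated up to 46 uM final, 2 h at 37 °C; luminescence read.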

In assay [6] the target is Mitogen-activated protein kinase 10 (Mus musculus) (UniProt Q61831). Description: JNK3 AlphaScreen Assay (AID 530).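 Further: kinase came from lysate of stimulated human HepG2 cells; signal reports phosphorylation of biotinylated GST-cJun 1-79 at Ser73 with 10 µM ATP; on the % scale 0 is the no-effect control and ±100 the full control effect.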 The gist of the method: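 Inhibitors reduce antibody binding to phosphorylated biotin-cJun, lowering AlphaScreen luminescence. Lysates from HepG2 cells pre-activated by IL-1beta plus TNF-alpha supplied JNK3; compounds were titrated.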
Assay [7] deals with 3',5'-cyclic-AMP phosphodiesterase 4B (Homo sapiens) (UniProt Q07343). Description: qHTS Assay for Inhibitors of PDE-IV (AID 607; active means well fitted activation curve with a large enough effect in the main read-out, with a control signal flat, not every such curve was filed as active; further: % of control where 0% means no effect). The gist of the method:
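HEK293 ACTOne cells with CNG channel (1000/well), endogenous PDE4; membrane potential dye, compounds up to 22.9 uM final. Fluorescence Ex 535/Em 590; RO 20-1724 (100 uM final) as reference.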

A short description of assay [8]: qHTS Assay for Lipid Storage Modulators (AID 1519; calls by dose curve). The settings on record: Drosophila S3 cells, BODIPY lipid droplet/cell ratio, laser cytometry, cells loaded with oleic acid; for activity change, negative = inhibition: at 25.7 µM (top of the series). The gist of the method: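 Cells seeded at 5,000 per well were treated with compounds over a concentration series and loaded with oleic acid (400 uM, as added). Lipid droplet fluorescence (488 nm excitation, 500-530 nm channel) was read by laser-scanning cytometry and normalized to 20 uM Triacsin C.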

Assay [9] has as its target Ubiquitin carboxyl-terminal hydrolase 1 (Homo sapiens) (UniProt O94782). Nature of the assay: Inhibitors of USP1/UAF1: Pilot qHTS (AID 504865; active means well fitted inhibition curve with a large enough effect;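 further: rhodamine fluorescence freed from ubiquitin-rhodamine substrate followed over time; top concentration of the series differs between compounds; on the % scale 0 is the no-effect control and ±100 the full control effect; nearly all actives have a fitted effect of over 35% in size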). Summed up: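 Kinetic fluorescence assay: 1nM USP1/UAF1, 15 min compound preincubation, then 150nM Ub-Rho; 480/540 nm.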
Assay [10] addresses Luciferin 4-monooxygenase (Photinus pyralis) (UniProt P08659). Description: Biochemical firefly luciferase enzyme assay for NPC (AID 624030; active means well fitted inhibition curve with a large enough effect;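 further: purified P. pyralis luciferase at 10 nM with luciferin and ATP substrate; 0% = DMSO and -100% = full luciferase inhibition by PTC124 control; nearly all actives have a fitted effect of over 70% in size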). The gist of the method: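 Counter-screen for direct inhibition of the luciferase enzyme by approved-drug library compounds, run at 10 nM enzyme in 50 mM Tris acetate (final). Luminescence was read within 5 min of enzyme-buffer addition and normalized to PTC124 versus DMSO (0%).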

A short description of assay [11]: qHTS profiling for inhibitors of Plasmodium falciparum proliferation (AID 504749; active means well fitted inhibition curve with a large enough effect;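 further: 0% = DMSO vehicle and full inhibition = artemisinin control; nearly all actives have a fitted effect of over 60% in size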). The following applies: P. falciparum in erythrocytes, SYBR Green DNA, 72 h, at 12.8 µM (top of the series). Summed up: (§1)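 Parasite proliferation within erythrocytes, 72 h exposure. Endpoint: SYBR Green I fluorescence after overnight lysis at room temperature. Controls: 0.29 uM artemisinin, DMSO.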

Assay [12] has as its system 3D7. Described as above. The following applies: P. falciparum in erythrocytes, SYBR Green DNA, 72 h; series mostly up to 28.7 µM. The gist of the method: as §1
The subject of assay [13] is C2A. The assay is described as above. The following applies: P. falciparum in erythrocytes, SYBR Green DNA, 72 h; series mostly up to 28.7 µM. Summed up:
as §1

For assay [14], the system named is CP211. The description is as above. The following applies: P. falciparum in erythrocytes, SYBR Green DNA, 72 h; series mostly up to 28.7 µM. Summed up:
as §1

Assay [15] deals with CP217. Described as above. The settings on record: P. falciparum in erythrocytes, SYBR Green DNA, 72 h; series mostly up to 28.7 µM. The gist of the method:
as §1

Assay [16] deals with CP252. The assay is described as above. The following applies: P. falciparum in erythrocytes, SYBR Green DNA, 72 h; series mostly up to 12.8 µM. Summed up: as §1
Assay [17] relates to CP262. The description is as above. The settings on record: P. falciparum in erythrocytes, SYBR Green DNA, 72 h; series mostly up to 28.7 µM. Summed up:
as §1

Assay [18] has as its system CP286. Described as above. The settings on record: P. falciparum in erythrocytes, SYBR Green DNA, 72 h; series mostly up to 28.7 µM. The gist of the method:
as §1

In assay [19] the test system is ECU. Described as above. The following applies: P. falciparum in erythrocytes, SYBR Green DNA, 72 h; series mostly up to 28.7 µM. Summed up:
as §1

The nature of assay [20]: NFAT Signaling Pathway (AID 444).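 Further: carbachol stimulus at about its EC50 of 1 µM final; on the % scale 0 is the no-effect control and ±100 the full control effect.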 The following applies: Jurkat NFAT-bla M1, carbachol, beta-lactamase ratio, 5 h; at 17.2 µM (top of the series). The gist of the method:
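Jurkat cells carrying an NFAT-driven β-lactamase reporter and co-transfected muscarinic M1 receptor were treated with compound plus carbachol (1 uM final, an EC50 level) for 5 h at 37 °C. CCF4 loading followed for 1 h at RT; 460/530 nm ratio gave %activity.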

Where [21] appears, read: measured here: cell count channel max response.
[22] abbreviates: measured here: lipid channel max response.

Chain of 3',5'-cyclic-AMP phosphodiesterase 4B (Homo sapiens) (Q07343 whole entry, looked up): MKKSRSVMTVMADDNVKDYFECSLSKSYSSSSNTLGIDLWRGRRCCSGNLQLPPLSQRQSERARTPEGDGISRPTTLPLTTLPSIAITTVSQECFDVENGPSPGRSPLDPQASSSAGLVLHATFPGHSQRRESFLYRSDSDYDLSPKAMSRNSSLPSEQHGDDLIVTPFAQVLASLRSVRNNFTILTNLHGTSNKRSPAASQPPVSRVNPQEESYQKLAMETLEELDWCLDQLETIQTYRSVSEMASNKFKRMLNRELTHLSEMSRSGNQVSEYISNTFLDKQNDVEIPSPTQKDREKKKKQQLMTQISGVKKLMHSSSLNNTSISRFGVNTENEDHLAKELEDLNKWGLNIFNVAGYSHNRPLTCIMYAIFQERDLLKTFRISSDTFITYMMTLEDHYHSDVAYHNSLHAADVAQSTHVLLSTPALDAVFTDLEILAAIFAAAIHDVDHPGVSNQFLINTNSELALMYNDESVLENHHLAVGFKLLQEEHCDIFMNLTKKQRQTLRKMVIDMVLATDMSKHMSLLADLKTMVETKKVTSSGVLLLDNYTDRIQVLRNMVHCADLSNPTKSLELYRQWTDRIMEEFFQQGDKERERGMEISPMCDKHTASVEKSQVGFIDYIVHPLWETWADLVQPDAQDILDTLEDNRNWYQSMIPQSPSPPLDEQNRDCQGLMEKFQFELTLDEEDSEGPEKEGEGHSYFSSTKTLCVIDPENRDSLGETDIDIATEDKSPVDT
Chain of Glucocorticoid receptor (Homo sapiens) (P04150 whole entry, looked up): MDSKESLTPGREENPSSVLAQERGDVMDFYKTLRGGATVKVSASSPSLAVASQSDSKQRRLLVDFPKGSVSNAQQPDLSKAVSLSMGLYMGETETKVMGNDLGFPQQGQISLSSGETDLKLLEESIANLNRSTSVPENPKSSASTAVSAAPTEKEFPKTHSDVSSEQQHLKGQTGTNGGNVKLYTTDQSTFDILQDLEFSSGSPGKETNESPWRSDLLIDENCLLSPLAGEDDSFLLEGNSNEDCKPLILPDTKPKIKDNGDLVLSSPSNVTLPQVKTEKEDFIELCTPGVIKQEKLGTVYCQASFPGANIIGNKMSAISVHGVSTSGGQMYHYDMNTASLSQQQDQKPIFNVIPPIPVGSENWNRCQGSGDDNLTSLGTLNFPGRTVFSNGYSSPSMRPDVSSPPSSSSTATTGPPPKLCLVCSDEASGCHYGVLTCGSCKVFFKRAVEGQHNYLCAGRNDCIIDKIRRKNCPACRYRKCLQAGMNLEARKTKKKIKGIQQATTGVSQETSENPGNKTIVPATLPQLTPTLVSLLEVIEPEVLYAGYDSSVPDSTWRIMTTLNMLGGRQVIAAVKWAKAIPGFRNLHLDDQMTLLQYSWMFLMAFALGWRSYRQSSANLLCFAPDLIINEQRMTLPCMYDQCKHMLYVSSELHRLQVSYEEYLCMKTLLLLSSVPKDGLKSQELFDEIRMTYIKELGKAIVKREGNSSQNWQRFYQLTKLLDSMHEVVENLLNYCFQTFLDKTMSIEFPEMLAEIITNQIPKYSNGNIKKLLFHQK
Chain of Cytochrome P450 1A2 (Homo sapiens) (P05177 whole entry, looked up): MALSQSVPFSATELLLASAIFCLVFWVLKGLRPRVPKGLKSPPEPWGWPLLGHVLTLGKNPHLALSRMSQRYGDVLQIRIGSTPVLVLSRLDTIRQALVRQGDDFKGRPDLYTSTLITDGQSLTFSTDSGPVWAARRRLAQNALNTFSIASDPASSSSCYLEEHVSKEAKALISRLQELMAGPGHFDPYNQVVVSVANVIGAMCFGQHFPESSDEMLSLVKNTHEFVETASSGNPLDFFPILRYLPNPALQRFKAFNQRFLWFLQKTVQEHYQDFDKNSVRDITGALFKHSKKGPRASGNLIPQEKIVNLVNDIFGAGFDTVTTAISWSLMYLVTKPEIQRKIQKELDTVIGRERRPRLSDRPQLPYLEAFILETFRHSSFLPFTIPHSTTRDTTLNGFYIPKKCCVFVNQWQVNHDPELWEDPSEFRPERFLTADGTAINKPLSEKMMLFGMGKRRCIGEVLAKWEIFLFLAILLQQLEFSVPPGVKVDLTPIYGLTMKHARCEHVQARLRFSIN
Chain of Ubiquitin carboxyl-terminal hydrolase 1 (Homo sapiens) (O94782 whole entry, looked up): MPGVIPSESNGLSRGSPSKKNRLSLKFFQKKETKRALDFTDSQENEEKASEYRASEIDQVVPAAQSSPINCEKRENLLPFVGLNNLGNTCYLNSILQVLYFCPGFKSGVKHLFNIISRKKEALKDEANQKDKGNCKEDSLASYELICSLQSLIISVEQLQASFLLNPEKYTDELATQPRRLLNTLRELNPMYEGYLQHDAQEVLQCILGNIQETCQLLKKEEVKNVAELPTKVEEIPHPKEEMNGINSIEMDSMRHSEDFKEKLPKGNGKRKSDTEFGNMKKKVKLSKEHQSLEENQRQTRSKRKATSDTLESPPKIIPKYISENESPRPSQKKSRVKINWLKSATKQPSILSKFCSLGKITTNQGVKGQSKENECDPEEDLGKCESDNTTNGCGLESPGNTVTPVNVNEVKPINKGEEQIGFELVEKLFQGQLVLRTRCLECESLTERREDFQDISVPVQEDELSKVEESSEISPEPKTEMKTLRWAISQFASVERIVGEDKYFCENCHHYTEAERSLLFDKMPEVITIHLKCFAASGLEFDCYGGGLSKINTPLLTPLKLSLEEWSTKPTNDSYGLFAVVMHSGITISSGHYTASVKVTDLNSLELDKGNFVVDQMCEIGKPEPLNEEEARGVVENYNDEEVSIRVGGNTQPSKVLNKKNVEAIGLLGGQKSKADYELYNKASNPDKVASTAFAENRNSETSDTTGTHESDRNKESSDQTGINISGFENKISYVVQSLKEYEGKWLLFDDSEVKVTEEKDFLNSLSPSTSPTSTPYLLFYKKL
Chain of Luciferin 4-monooxygenase (Photinus pyralis) (P08659 whole entry, looked up): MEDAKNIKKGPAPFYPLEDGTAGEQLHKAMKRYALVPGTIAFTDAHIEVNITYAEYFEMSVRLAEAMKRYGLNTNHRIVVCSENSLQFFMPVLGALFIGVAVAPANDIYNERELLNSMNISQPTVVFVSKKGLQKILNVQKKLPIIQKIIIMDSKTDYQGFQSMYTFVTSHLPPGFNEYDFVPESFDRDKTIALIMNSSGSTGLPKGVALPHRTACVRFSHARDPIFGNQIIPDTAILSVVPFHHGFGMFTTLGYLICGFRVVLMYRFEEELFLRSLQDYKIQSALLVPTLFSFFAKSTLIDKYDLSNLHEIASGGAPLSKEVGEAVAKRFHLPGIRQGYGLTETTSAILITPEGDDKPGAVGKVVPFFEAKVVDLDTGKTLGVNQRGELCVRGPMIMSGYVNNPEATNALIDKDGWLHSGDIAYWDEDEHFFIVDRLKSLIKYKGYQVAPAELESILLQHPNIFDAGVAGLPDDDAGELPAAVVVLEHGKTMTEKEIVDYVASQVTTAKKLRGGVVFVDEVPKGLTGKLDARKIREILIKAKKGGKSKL

Consider `CC(=O)OCC(=O)[C@@H]1CC[C@H]2[C@H]3CC[C@H]4C[C@@H](O)CC[C@]4(C)[C@@H]3C(=O)C[C@@]12C`, for which the molecule was called inactive in [1], in assay [3] and in [6]. Also, the Potency entry in assay [2], in assay [7], in assay [9], in assay [10], in [12] and in [13] was “inactive” throughout. Also, the Potency result in assay [14], in assay [15], in assay [16], in assay [17], in [18] and in assay [19] was “inactive” throughout. Besides, the Potency in assay [4] and in assay [5] was > 20.6 µM (inactive) throughout. Moreover, the activity change, negative = inhibition in [8] was -5.39% (inactive). For the same molecule, the max response is -23.1% in assay [8] (setting [21]) and -26.2% in [8] (setting [22]). Besides, the activity, negative = inhibition is 5.9% (inactive) in assay [11] (parasite line A) and 17.2% (inactive) in assay [11] (parasite line B).
As for `CN1Cc2c(ccc3c2OCO3)[C@@H]2[C@@H](O)Cc3cc4c(cc3[C@@H]21)OCO4`, the molecule was classed as inactive in [1], in [3] and in [6]. Moreover, the Potency was 2.51 µM (active) and 794 nM (active) in assay [2]; > 20.6 µM (inactive) and > 46 µM (inactive) in assay [4]; > 20.6 µM (inactive) and > 46 µM (inactive) in assay [5]. In addition, the Potency result in assay [7] and in assay [9] was “inactive” each time. For the same molecule, the activity change, negative = inhibition in assay [8] was 0.247% (inactive). For the same molecule, the max response in assay [8] (setting [21]) was 0.16%; in assay [8] (setting [22]), -1.15%.
`C/C=C1\C[N@@+]2(C)CC[C@@]34C(=C(C=O)[C@H]1C[C@H]32)Nc1ccccc14`: the outcome in assay [1] and in assay [6] was inactive. Further, the Potency entry in assay [2], in assay [7] and in assay [9] was “inactive” throughout. The activity change, negative = inhibition in [20] was -3.46% (inactive); in assay [8], -2.98% (inactive). The Potency in assay [4] and in [5] was > 20.6 µM (inactive) each time. In addition, the results for the max response in assay [8] (setting [21]) and in assay [8] (setting [22]) were -3.08% and -5.51%, respectively.
In the case of `C[C@]12CC[C@H](O)C[C@@H]1CC[C@H]1[C@H]2CC[C@]2(C)C(=O)CC[C@@H]12`, the call in [1], in assay [3] and in assay [6] was inactive. For the same molecule, the Potency result in assay [2] and in [7] was “inactive” throughout. The Potency in [5] is > 46 µM (inactive) and > 20.6 µM (inactive). In addition, in assay [8], the activity change, negative = inhibition was -2.44% (inactive) and -2.6% (inactive) and -5.42% (inactive). Moreover, the max response is -9.77% and -5.73% and -17.9% in assay [8] (setting [21]); -12.1% and -8.44% and -22.6% in [8] (setting [22]).
In the case of `COc1cc(C(=O)OC2C[C@H]3CC[C@@H](C2)N3C)ccc1O` (stereo not given in full), the outcome in assay [1], in assay [3] and in assay [6] was inactive. For the same molecule, the Potency entry in assay [2], in assay [7] and in assay [9] was “inactive” in each case. Moreover, the Potency in assay [5] is > 20.6 µM (inactive). Further, the activity change, negative = inhibition in assay [8] is 2.65% (inactive). The max response is -32.4% in assay [8] (setting [21]) and -27.3% in assay [8] (setting [22]).
For `C[C@@]12CCC(=O)C=C1C=C[C@H]1[C@H]3CC[C@](O)(CCC(=O)O)[C@]3(C)CC[C@@H]12`, the result in assay [1], in assay [3] and in assay [6] was inactive. Also, the values for the activity change, negative = inhibition in assay [20] and in assay [8] were -1.71% (inactive) and -0.688% (inactive), respectively. Moreover, the Potency in assay [4] and in [5] was > 20.6 µM (inactive) in each case. For the same molecule, the Potency entry in assay [7], in [9], in assay [10], in assay [12], in assay [13] and in assay [14] was “inactive” throughout. For the same molecule, the Potency entry in assay [15], in assay [16], in [17], in assay [18] and in [19] was “inactive” in each case. The values for the max response in assay [8] (setting [21]) and in [8] (setting [22]) were -7.2% and -8.17%, respectively. The activity, negative = inhibition in assay [11] (parasite line A) was 9.22% (inactive); in assay [11] (parasite line B) it was 6.42% (inactive).
